Bioassay records deposited in PubChem BioAssay by National Center for Advancing Translational Sciences (NCATS).
KAT2A inh – blocks human GCN5L2 histone acetyltransferase. Q92830. actives 0.21% (n = 390,000). AID 504327. GCN5L2 HAT assay, ThioGlo1 CoA-SH fluorescence. Potency, µM (titrated, usually from 58.9 µM), usual class: inhibitors
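Preincubate 20nM GCN5L2 with compound 15 min, RT → add 50uM ThioGlo1 + 75uM H3(1-25) + 70uM acetyl-CoA → read fluorescence 0 and 20 min. Primary qHTS; fluorescent artifacts likely.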
VDR inhibitor – blocks the human vitamin D receptor. AID 504847. P11473. VDR-SRC2-3 peptide fluorescence polarization, 2 h. Potency, µM, most hits filed as inhibitors. actives 0.93% (n = 400,000)
Target sequence (P11473 whole entry, looked up): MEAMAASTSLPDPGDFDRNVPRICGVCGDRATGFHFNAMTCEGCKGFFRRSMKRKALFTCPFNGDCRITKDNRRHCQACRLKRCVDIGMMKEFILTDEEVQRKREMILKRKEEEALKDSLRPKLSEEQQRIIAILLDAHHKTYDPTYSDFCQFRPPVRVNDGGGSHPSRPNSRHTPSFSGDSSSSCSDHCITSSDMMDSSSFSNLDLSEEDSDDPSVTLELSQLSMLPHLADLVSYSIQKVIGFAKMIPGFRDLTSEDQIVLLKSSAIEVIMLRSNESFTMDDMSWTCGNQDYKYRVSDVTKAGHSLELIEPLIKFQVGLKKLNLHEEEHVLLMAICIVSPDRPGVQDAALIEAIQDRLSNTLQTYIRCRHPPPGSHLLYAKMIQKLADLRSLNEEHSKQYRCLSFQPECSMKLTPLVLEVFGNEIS
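Measured by FP: displacement of SRC2-3 coactivator peptide from VDR by library compounds, following a two-hour ambient incubation.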
PLK1 PBD block – inhibitors of human PLK1 polo-box domain binding; P53350; Plk1 PBD binding of FITC phosphopeptide, fluorescence polarization; Potency, µM, most hits filed as inhibitors; actives 2.8% (n = 360,000); AID 720504; note: series mostly up to about 57 µM; nearly all actives have a fitted effect of over 65% in size
GLS inh – inhibitors of human glutaminase (GLS). O94925. GLS enzymatic activity, qHTS titration. Potency, µM (doses to about 45.5 µM), usual class: inhibitors. actives 0.21% (n = 410,000)
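Glutamate formation by hKGA was monitored fluorometrically using coupled glutamate oxidase, HRP and Amplex Red. Substrate was added as 1 mM L-glutamine solution; incubation was 30 min at RT after an initial read.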
PI4K2A inh – PI4K2A (human) kinase inhibition; purified PI4K2A, ADP-Glo luminescence, 1 h; stronger effect = lower value; Q9BTU6; actives 0.13% (n = 420,000); activity change, negative = inhibition, % at 76.9 µM; in the data active = activity change below about -50%; inconclusive = mostly about -30% to -49%
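ADP-Glo luminescence measured ADP generated by PI4K2A enzyme (4 ug/mL before mixing) with 1.2 mM PI substrate (pre-mix) and 300 microM ATP (pre-mix). Tris pH7.5 buffer with MgCl2, Triton X-100; 1 h reaction at ambient temperature.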
A number is an active result; . = inactive; ? = inconclusive; / = no result shown; [ ] = dose if it differs, or a comment. Shown are actives, neighbours in structure and some others; about 3.1% of the full set was active somewhere. Unless noted, calls come from the whole dose curve; as a rule, active = well fitted curve in the direction sought with a large enough effect; inconclusive = small, poorly fitted or top-dose-only effect, or another doubt; inactive = no such curve, though single readings can be large; an effect the other way counts as inactive or inconclusive.

SMILES	KAT2A inh	VDR inhibitor	PLK1 PBD block	GLS inh	PI4K2A inh
O=[N+]([O-])c1cccc(S(=O)(=O)c2ccc(NCCO)c([N+](=O)[O-])c2)c1	.	?	13µM	?	.
CCCCCCCCCCCCCCCCCCCCCC(=O)Nc1ccn([C@@H]2O[C@H](CO)[C@@H](O)[C@@H]2O)c(=O)n1	.	.	/	.	/
CC(=O)N(CCCN1CCOCC1)Cc1ccncc1	.	.	30µM	.	.
S=c1[nH]nc(C2CCCCC2)n1/N=C/c1ccc(Cl)cc1	.	.	30µM	?	.
Cc1onc(-c2c(F)cccc2Cl)c1C(=O)Nc1cccc2nsnc12	.	.	.	.	.
COc1ccc2cccc(CCNC(C)=O)c2c1	/	/	/	/	.
O=C(CN1C(=O)COc2ccc(S(=O)(=O)N3CCCCCC3)cc21)Nc1cccc(Cl)c1	.	.	/	.	.
COC(=O)[C@]12C[C@H](CC(=O)N3CCC(c4ccccc4)CC3)C(=O)N(Cc3cccc4ccccc34)C1=C[C@H](C(C)C)O[C@@H]2C1CC1	/	/	/	/	.
COc1ccccc1NC(=O)c1ccccc1S(=O)(=O)c1ccccc1[N+](=O)[O-]	.	.	6µM	.	.
Cc1ccc(NC(=O)[C@@H]2CC(=O)O[C@@H]2c2ccccc2)c(C)c1	/	/	/	/	.
Cc1ccc(NNC(=S)Nc2ccc(C(C)C)cc2)c(C)c1	.	.	16.8µM	?	.
Cc1cccc(Cn2cc(COC(=O)Nc3ccc(F)cc3)nn2)c1	/	/	/	/	.
O=C(O)CCSc1ccc([N+](=O)[O-])cc1[N+](=O)[O-]	.	?	11.9µM	.	.
COc1ccc(CC(=O)Nc2ccc(C)cc2S(=O)(=O)N2CCOCC2)cc1OC	/	/	/	/	.
C[C@H](N)C(=O)NCC(=O)N[C@H]1CSSC[C@@H](C(=O)O)NC(=O)[C@H](CO)NC(=O)[C@H]([C@@H](C)O)NC(=O)[C@H](Cc2ccccc2)NC(=O)[C@H]([C@@H](C)O)NC(=O)[C@H](CCCCN)NC(=O)[C@H](Cc2c[nH]c3ccccc23)NC(=O)[C@H](Cc2ccccc2)NC(=O)[C@H](Cc2ccccc2)NC(=O)[C@H](CC(N)=O)NC(=O)[C@H](CCCCN)NC1=O	.	.	/	/	/
CCn1nnnc1NCc1ccc(SC)cc1	.	.	.	.	.
CC(C)CCC[C@@H](C)[C@H]1CC[C@H]2[C@@H]3CC=C4C[C@@H](O)CC[C@]4(C)[C@H]3CC[C@]12C	.	.	/	.	/
Cc1nn(C)cc1C1C2=C(CC(C)(C)CC2=O)N(c2ccccc2)C2=C1C(=O)CC(C)(C)C2	.	.	.	.	.
CC(=O)Nc1c(-c2ccc(C)cc2)nc2ncccn12	/	/	/	/	.
COc1ccc(-c2nc(=S)[nH][nH]2)cc1	?	79.4µM	?	.	.
CC(=O)c1ccc(NC(=O)c2ccc3nc(-c4ccco4)c(-c4ccco4)nc3c2)cc1	?	?	23.8µM	14.1µM	-56.2
CCC(=O)Oc1ccc2oc(=O)cc(C)c2c1	.	.	.	.	.
CCCCN1C[C@@H](COCc2ccccc2)Oc2cccc(F)c2S1(=O)=O	/	/	/	/	.
COc1cc(C(c2c(C)[nH][nH]c2=O)c2c(C)[nH][nH]c2=O)cc([N+](=O)[O-])c1O	.	.	26.7µM	?	.
CCCCn1c(SCC(=O)OCC)nc2c1c(=O)[nH]c(=O)n2C	.	.	27µM	.	.
SMILES	KAT2A inh	VDR inhibitor	PLK1 PBD block	GLS inh	PI4K2A inh
CN(C(=O)CNC(=O)c1ccccc1OCC(=O)Nc1ccc(I)cc1)c1ccccc1	/	/	/	/	.
CN(C)CCNc1ccc2ncn3c4ccc(O)cc4c(=O)c1c23	/	.	12µM	.	?
CSc1ccc(/C=C/c2nc3ccccc3n2S(=O)(=O)c2ccc(Br)cc2)cc1	.	.	/	.	?
CCOC(=O)c1c(-c2ccccc2Cl)csc1NC(=O)c1cc(S(=O)(=O)N2CCOCC2)ccc1C	.	.	11µM	.	.
COc1ccc(Cl)cc1C=CC=Nc1ccccc1O	/	89µM	.	.	.
CCCOC(=O)c1ccccc1O	.	.	/	.	/
N#Cc1ccccc1NC(=S)NC(=O)c1cccnc1	.	.	11.9µM	?	.
Cc1noc(C)c1C(=O)N1CCC[C@@]2(CCN(Cc3ccccc3)C2)C1	.	.	/	/	/
CC1(C)SC2C(C(=O)O)N=C(Cc3ccccc3)N2C1C(=O)O (stereo unspecified)	/	.	.	16µM	.
COc1cc(/C=C/C(=O)OCC(=O)c2ccc(OC(F)F)cc2)ccc1O	.	.	.	11.2µM	.
COCC1=C2c3ccccc3[C@H](C[N+](=O)[O-])C(C(=O)OC)(C(=O)OC)CC2C2C(=O)N(c3ccccc3)C(=O)C2C1 (stereo partly specified)	/	.	/	/	/
O=S(=O)(O)Sc1ccccc1	/	/	5.97µM	.	.
